High-throughput results deposited in PubChem by National Center for Advancing Translational Sciences (NCATS).
In the library only some 19% were active in any assay of this set; here they are far more common.
TDP1 cell CPT: growth inhibition of DT40 Tdp1-/-;hTDP1 cells with camptothecin (screen for TDP1 inhibitors); chicken DT40 Tdp1-/-;hTDP1 cells + 20 nM CPT, ATP luminescence, 48 h; Potency, µM (series often up to 46.2 µM), usual class: inhibitors; 12% of 420,000 active; AID 686979; note: nearly all actives have a fitted effect of over 55% in size
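Chicken DT40 Tdp1-/- cells complemented with human TDP1, 400 cells/well, exposed to compounds plus 20 nM camptothecin for at least 48 h at 37 C; viability read as ATP content by CellTiter-Glo luminescence.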
HepG2 tox: HepG2 cytotoxicity, counter-screen for TGF-b inhibitors. 0.76% of 410,000 active. Potency, µM (doses to about 46.1 µM), most hits filed as cytotoxic. AID 588856. HepG2 CAGA-GFP viability, ATP luminescence, 18 h
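CellTiter-Glo luminescence gave cytotoxicity after 18 hours at 37 degrees C. The cells were HepG2 CAGA-GFP in 1% FBS DMEM, stimulated with 500 pg/mL TGF-beta after compound addition. %Activity was normalised to no-cell wells (complete cell-killing) and DMSO (no toxicity), and curves were fitted and classified.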
TDP1 inh: TDP1 (human) enzyme inhibition | Q9NUW8 | recombinant TDP1, AlphaScreen DNA substrate cleavage | Potency, µM (doses to about 130 µM), usual class: inhibitors | 0.28% of 350,000 active | AID 485290; note: nearly all actives have a fitted effect of over 40% in size
Target sequence (Q9NUW8 whole entry, looked up): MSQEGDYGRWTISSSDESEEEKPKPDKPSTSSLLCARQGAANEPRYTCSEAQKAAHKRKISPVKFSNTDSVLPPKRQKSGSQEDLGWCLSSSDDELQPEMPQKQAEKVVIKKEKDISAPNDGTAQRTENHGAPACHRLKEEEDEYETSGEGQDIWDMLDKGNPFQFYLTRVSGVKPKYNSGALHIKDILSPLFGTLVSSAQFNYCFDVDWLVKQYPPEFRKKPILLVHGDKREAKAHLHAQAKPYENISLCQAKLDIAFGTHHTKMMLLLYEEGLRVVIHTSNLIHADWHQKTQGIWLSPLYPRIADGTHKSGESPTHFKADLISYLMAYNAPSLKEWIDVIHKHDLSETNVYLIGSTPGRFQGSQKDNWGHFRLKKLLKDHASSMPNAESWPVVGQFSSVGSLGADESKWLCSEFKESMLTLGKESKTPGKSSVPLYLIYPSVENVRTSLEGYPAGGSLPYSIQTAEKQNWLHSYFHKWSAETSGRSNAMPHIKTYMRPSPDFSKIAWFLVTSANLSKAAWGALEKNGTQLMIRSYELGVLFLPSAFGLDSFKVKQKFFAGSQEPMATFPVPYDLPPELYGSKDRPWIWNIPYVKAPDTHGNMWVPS
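Tdp1 1 nM final; 15 min RT w/ cpd; substrate 15 nM, 5 min; beads 10 ug/ml, 10 min; AlphaScreen read. Neg ctrl: no enzyme.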
TGFb inhibitor: inhibitors of TGF-b signaling; AID 588855; 1.2% of 410,000 active; HepG2 CAGA-GFP TGF-b/SMAD3 reporter, GFP fluorescence, 18 h; TGF-beta stimulated, 500 pg/mL final; Potency, µM (doses to about 46.1 µM), actives largely listed as inhibitors; note: nearly all actives have a fitted effect of over 65% in size
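Read-out: total well GFP (ex488/em500-530) summed from mean per-cell fluorescence. Cells: HEPG2 CAGA-GFP, 1% FBS DMEM, 18 h at 37 degrees C with 500 pg/mL final TGF-beta. Unstimulated wells served as the full-inhibition control; stimulated DMSO wells = 0%.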
TDP1 cell noCPT: qHTS for Inhibitors of human tyrosyl-DNA phosphodiesterase 1 (TDP1): qHTS in cells in absence of CPT. DT40 Tdp1-/- hTDP1 cells, no CPT, ATP luminescence, 48 h. Potency, µM (doses to about 46.2 µM), hits mostly inhibitors. 15% of 420,000 active. AID 686978, 2013; note: nearly all actives have a fitted effect of over 55% in size
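Compound effects on proliferation are scored in DT40 Tdp1-/-;hTDP1 cells in the absence of CPT. ATP levels (CellTiter-Glo luminescence) are recorded after a ≥48 hr, 37 °C incubation.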
IL1B secr inh: inflammasome signaling inhibition, IL-1 beta readout | THP-1 LPS/ATP IL-1B secretion, AlphaLISA, 16 h; active compounds read low | activity change, % at 57.5 µM | 4.7% of 360,000 active; in the data active = activity change below about -50%; inconclusive = mostly about -30% to -49%
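Secreted IL-1B measured by AlphaLISA bead assay after 16 h compound exposure of THP-1 cells; compounds (final up to 57.5 uM) added 1 h before LPS (250 ng/mL) and ATP (1.25 mM) stimulation; lower signal means less secretion.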
Large screens that a line does not name were inactive. Unless noted, calls come from the whole dose curve; as a rule, active = well fitted curve in the direction sought with a large enough effect; inconclusive = small, poorly fitted or top-dose-only effect, or another doubt; inactive = no such curve, though single readings can be large; an effect the other way counts as inactive or inconclusive.

COc1cc(/C=N/NC(=O)c2sc(N)c(C#N)c2C)ccc1O	TDP1 cell CPT inconclusive, TGFb inhibitor inconclusive, TDP1 cell noCPT 15µM, IL1B secr inh -90
CCOC(=O)N1CCN(C(=O)CN(c2ccc(C)cc2)S(=O)(=O)c2c(C)noc2C)CC1	none
CC(C)Cc1ccc(C(=O)Nc2ccc(Cc3ccncc3)cc2)o1	TDP1 cell CPT inconclusive, TDP1 cell noCPT inconclusive, IL1B secr inh -91
CC12CCC(=O)N1C(C(=O)N1CCN(c3cccc(Cl)c3)CC1)CS2 (configuration not stated)	none
COc1ccccc1C(=O)CSc1nccn1C	TDP1 cell CPT inconclusive, TDP1 cell noCPT 16.4µM
c1ccc(CN2CCC(Nc3nc(-c4ccccc4)nc4ccccc34)CC2)cc1	TGFb inhibitor inconclusive, TDP1 cell noCPT inconclusive, IL1B secr inh -52
CNC[C@H](O)c1ccc(OC(=O)C(C)(C)C)c(OC(=O)C(C)(C)C)c1	none (no result: TDP1 cell CPT, HepG2 tox, TGFb inhibitor, TDP1 cell noCPT, IL1B secr inh)
CCOC(=O)C1=CN(Cc2cccc(F)c2)S(=O)(=O)NC1CCc1ccccc1 (configuration not stated)	TDP1 cell CPT inconclusive, TGFb inhibitor inconclusive, TDP1 cell noCPT 26µM, IL1B secr inh inconclusive
Cc1ccc(C(OC(=O)c2ccco2)C(=O)NC(C)(C)C)cc1 (configuration not stated)	none (no result: TDP1 inh)
CCN(CC)S(=O)(=O)c1cccc(C(=O)NC2=NCCS2)c1	none
COc1ccc(-c2cc(-c3ccccc3)nc(-c3ccc4c(c3)NC(=O)CO4)c2)cc1	TDP1 cell CPT inconclusive, TDP1 cell noCPT inconclusive
O=c1oc2ccccc2c(N2CCN(c3ccccc3F)CC2)c1CN1CCCC1	TDP1 cell CPT inconclusive, TDP1 cell noCPT inconclusive (no result: IL1B secr inh)
CN1NC(c2ccccc2)NN(C)C1=O	TDP1 cell CPT 18µM (no result: TDP1 inh)
O=c1cnn(-c2ccc(Cl)cc2Cl)c(-c2ccccc2)c1	TDP1 cell CPT inconclusive, TDP1 cell noCPT 23µM
CCOC(=O)c1ccc(N2C(=O)c3n[nH]c(C)c3C2c2ccccc2OC)cc1 (configuration not stated)	TDP1 cell CPT 16µM, TGFb inhibitor inconclusive, TDP1 cell noCPT 18µM (no result: IL1B secr inh)
CCN(CC)CC1C(=O)N(c2ccc(OC)cc2)C1c1ccccc1 (configuration not stated)	TDP1 cell noCPT inconclusive (no result: TDP1 inh)
COc1ccc(N2CCN(C(=O)c3cc4c(s3)CCCCC4)CC2)cc1	TDP1 cell CPT 20.6µM, TGFb inhibitor inconclusive, TDP1 cell noCPT inconclusive
COc1ccc(-c2cnc(C)o2)cc1S(=O)(=O)Nc1ccc(C)c(F)c1	TDP1 cell CPT 2.6µM, TGFb inhibitor inconclusive, TDP1 cell noCPT 2.6µM (no result: TDP1 inh, IL1B secr inh)
COc1cc(CN2CCC(Cc3ccccc3)CC2)cc([N+](=O)[O-])c1O	none (no result: TDP1 inh)
COc1ccc(CCN(Cc2cc3cc(C)c(C)cc3nc2Cl)C(=O)C2CC2)cc1	TDP1 cell CPT 26µM, TDP1 cell noCPT 21µM
C#CC(C)OC(=O)c1nnc2c3ccccc3n(COC)c2n1 (configuration not stated)	none (no result: TDP1 cell CPT, HepG2 tox, TGFb inhibitor, TDP1 cell noCPT, IL1B secr inh)
COC(=O)c1sc(N2C(=O)c3oc4ccccc4c(=O)c3C2c2cccs2)nc1C (configuration not stated)	TDP1 cell CPT 18.4µM, TDP1 cell noCPT 16.4µM
O=C(N/N=C/c1ccco1)c1cc(-c2ccc3ccccc3c2)n[nH]1	TDP1 cell CPT 13µM, TGFb inhibitor inconclusive, TDP1 cell noCPT 23µM, IL1B secr inh -67
CCOc1ccc(/C=C2\CCc3ccccc3C2=O)cc1	TDP1 cell noCPT inconclusive
CCOC(=O)C1CCN(Cc2cc(=O)oc3cc(C)c(Cl)cc23)CC1	TDP1 cell CPT inconclusive, TDP1 cell noCPT 23µM (no result: TDP1 inh)
